Reference: PubChem BioAssay (NCATS)
Records with an inconclusive call do not appear. Activity calls are given as the source filed them. The call rests on the fitted dose curve; in most records, active means well fitted inhibition curve with a large enough effect; inconclusive means small, poorly fitted or top-dose-only effect; inactive means flat fitted curve, though single readings scatter.

Tests used:
Test in all cases: qHTS profiling for inhibitors of Plasmodium falciparum proliferation (AID 504749); further: nearly all actives have a fitted effect of over 60% in size
Settings in all cases: P. falciparum in erythrocytes, SYBR Green DNA, 72 h; series mostly up to 28.7 µM
CP203 = test system: CP203
Summary of the method: (§1)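 P. falciparum-infected erythrocytes (0.3% parasitemia, 2.5% hematocrit) incubated with compound 72 h at 37 C, 5% CO2. Parasite DNA detected by SYBR Green after lysis, overnight at room temperature; normalised to 0.29 uM artemisinin and DMSO.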

CP211 = test system: CP211
Summary of the method: as §1

CP215 = test system: CP215
Summary of the method: as §1

CP217 = test system: CP217
Summary of the method: as §1

CP237 = test system: CP237
Summary of the method: as §1

CP238 = test system: CP238
Summary of the method: as §1

CP247 = test system: CP247
Summary of the method: as §1

CP250 = test system: CP250
Summary of the method: as §1

CP252 = test system: CP252
Summary of the method: as §1

CP256 = test system: CP256
Summary of the method: as §1

Measured: Potency

O=c1[nH]c2cc(C(F)(F)F)c(N3CCOCC3)cc2n(CP(=O)(O)O)c1=O
inactive: all assays above

CN1CCN(C(=O)C2CCCCC2)CC1
inactive: all assays above

O=C(NCN1CCOCC1)c1cnccn1
inactive: all assays above

CC1CC(OC(=O)c2ccccc2O)CC(C)(C)C1 (stereo not given)
inactive: all assays above

NS(=O)(=O)c1cc(-c2nn[nH]n2)c(NCc2cccs2)cc1Cl
inactive: all assays above

Cc1ccc(S(=O)(=O)NC(=O)NC2CCCCCCC2)cc1
inactive: all assays above

CCN(CC)S(=O)(=O)c1ccc(C(=O)O)cc1
inactive: all assays above

CC(C(=O)O)c1ccc2c(c1)Cc1cccnc1O2 (stereo not given)
inactive: all assays above

O=C(O)COC(=O)Cc1ccccc1Nc1c(Cl)cccc1Cl
inactive: all assays above

CC(C)CCOC(=O)c1ccc(N(C)C)cc1
inactive: all assays above

O=C(NCCCN1CCOCC1)c1ccc(Cl)cc1
inactive: all assays above

Cc1ccc(C(C)C)c(O)c1
inactive: all assays above

C=CCNC(N)=S
inactive: all assays above

COc1ccc(Cc2cnc(N)nc2N)cc1OC
inactive: all assays above

Cn1c([N+](=O)[O-])cnc1COC(N)=O
inactive: all assays above

CC(N)CCCC(C)(C)O (stereo not given)
inactive: all assays above

CC(=O)Oc1cccc(O)c1
inactive: all assays above

c1ccc2[nH]ccc2c1
inactive: all assays above

CN(C(=O)c1c(O)c2ccccc2n(C)c1=O)c1ccccc1
inactive: all assays above

CCCCCC(N)=O
inactive: all assays above

C=CCSCC1Nc2cc(Cl)c(S(N)(=O)=O)cc2S(=O)(=O)N1 (stereo not given)
inactive: all assays above

O=C(Cn1ccnc1[N+](=O)[O-])NCCO
inactive: all assays above
